Most compounds without a hit are left out; they make up all but 10% or so of the library.
NIH3T3 tox: Cytotoxic Profiling in NIH 3T3 Cell Line of Diverse Libraries Using Quantitative High-Throughput Screening | AID 1345082, 2018 | hit rate 4.3% among 94,000 | NIH 3T3 viability, CellTiter-Glo ATP luminescence, 48-72 h | Potency, µM (titrated, usually from 96.7 µM), for the others: at the highest dose activity change, negative = cytotoxicity, hits mostly inhibitors; note: nearly all actives have a fitted effect of over 55% in size
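Cytotoxicity was measured by CellTiter-Glo ATP luminescence after 48 or 72 h compound exposure at 37 °C. Mouse NIH 3T3 fibroblasts were seeded at 400 cells/well and dosed by 23 nL pin transfer.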
Luciferase inh: Firefly luciferase inhibition profiling of diverse chemical library using quantitative high-throughput screening; purified P. pyralis luciferase, luminescence, biochemical; Luciferin 4-monooxygenase (Photinus pyralis), P08659; Potency, µM (highest dose often 115 µM), hits mostly inhibitors; hit rate 2.5% among 76,000; note: nearly all actives have a fitted effect of over 65% in size
Target sequence (P08659 whole entry, looked up): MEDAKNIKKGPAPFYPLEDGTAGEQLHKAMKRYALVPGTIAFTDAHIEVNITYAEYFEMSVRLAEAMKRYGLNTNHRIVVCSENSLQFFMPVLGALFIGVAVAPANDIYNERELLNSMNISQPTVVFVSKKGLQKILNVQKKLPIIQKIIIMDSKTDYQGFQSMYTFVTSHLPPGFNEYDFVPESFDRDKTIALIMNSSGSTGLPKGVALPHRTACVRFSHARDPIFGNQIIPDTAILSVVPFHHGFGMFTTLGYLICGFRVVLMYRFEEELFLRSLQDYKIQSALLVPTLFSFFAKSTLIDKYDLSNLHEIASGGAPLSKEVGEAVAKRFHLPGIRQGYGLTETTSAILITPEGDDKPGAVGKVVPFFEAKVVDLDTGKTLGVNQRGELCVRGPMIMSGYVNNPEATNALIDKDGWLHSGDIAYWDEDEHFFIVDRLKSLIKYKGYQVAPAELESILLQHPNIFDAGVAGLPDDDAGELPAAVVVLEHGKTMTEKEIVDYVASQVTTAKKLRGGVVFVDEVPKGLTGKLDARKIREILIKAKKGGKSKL
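Purified 10nM P. pyralis luciferase with 10uM D-luciferin and 10uM ATP in 50mM Tris acetate pH 7.5, 10mM Mg acetate, 0.01% Tween-20, 0.05% BSA. qHTS titration; luminescence read by CCD imager.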
HEK293 tox: Cytotoxic Profiling in HEK 293 Cell Line of Diverse Libraries Using Quantitative High-Throughput Screening. HEK 293 viability, ATP luminescence (CellTiter-Glo), 48-72 h. hit rate 6.6% among 94,000. AID 1345083, 2018. Potency, µM (highest dose often 115 µM), inactives show top-dose activity change, negative = cytotoxicity, actives largely listed as inhibitors; note: nearly all actives have a fitted effect of over 60% in size
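ATP-coupled CellTiter-Glo luminescence served as viability read-out, recorded 10 min after reagent addition at room temperature. HEK 293 cells, 250 cells/well, had been incubated with pintool-transferred compound for 48 or 72 hr at 37 degree Celsius.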
GPT2 inh: Primary qHTS assay for inhibitors of Glutamate pyruvate transaminase 2 (GPT2) | Alanine aminotransferase 2 (Homo sapiens), Q8TD30 | Recombinant GPT2, coupled pyruvate oxidase/HRP Amplex Red fluorescence | Potency, µM (titrated, usually from 57.7 µM), without a hit: top-dose activity change, negative = inhibition, hits mostly inhibitors | hit rate 0.25% among 100,000 | AID 1671188, 2021; note: nearly all actives have a fitted effect of over 60% in size
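GPT2 10ng/uL, a-KG 250uM, L-Ala 2mM, HEPES pH7.5 + 0.0001% Tween; 30 min RT. Then Amplex mix (PO/HRP/ThPP), 30 min RT dark, fluorescence. AOA 50uM used as positive control.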
NPR1 antag: Natriuretic polypeptide receptor (hNpr1) antagonism - Primary qHTS | HEK293 hNpr1 GloSensor cGMP, ANP-stimulated luminescence | Atrial natriuretic peptide receptor 1 (Homo sapiens), P16066 | hit rate 1.6% among 76,000 | Potency, µM (titrated, usually from 46.3 µM), for inactives: at the highest dose activity change, negative = inhibition, usual class: inhibitors; calls by dose curve; note: nearly all actives have a fitted effect of over 60% in size
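Compound pre-incubated 30 min at room temperature on GloSensor-loaded HEK293 cells stably carrying hNpr1 and the pGS-40F cGMP biosensor. Stimulation uses hNppA at 0.1 nM final; luminescence is taken at baseline and 20 min post-agonist.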
Numbers without * were called inactive; i = inactive; ? = inconclusive; nt = no result shown; ! = a repeat was not active; [ ] = another dose, or the depositor's remark. Unless noted, calls come from the whole dose curve; as a rule, active = well fitted curve in the direction sought with a large enough effect; inconclusive = small, poorly fitted or top-dose-only effect, or another doubt; inactive = no such curve, though single readings can be large; an effect the other way counts as inactive or inconclusive. % is set by controls: 0 for no effect and ±100 for the full control effect; potency is the fitted concentration of half-maximal effect.

SMILES	NIH3T3 tox	Luciferase inh	HEK293 tox	GPT2 inh	NPR1 antag
O=C(NCC1CC1)c1cc(-c2cccc(C(F)(F)F)c2)c2cccn2n1	?	nt	28.2µM*	i	nt
COc1cccc(CC(=O)NC2CCN(C(=O)c3cc4c(=O)[nH]c(C)cn4n3)CC2)c1	3.6%	i	7.3%	1.2%	17.1%
Cc1nc(-c2ccccc2)n(CC(=O)Nc2ccc(F)c(Cl)c2)c(=O)c1CCO	?	i	39.8µM*	-22.0%	-26.7%
Cc1cccc(CNC(=O)c2nnn3cc(C)[nH]c(=O)c23)c1	-20.0%	i	7.2%	i	3.7%
Cc1ccccc1N1CCN(C(=O)c2ccc(Cn3ccn4nc5c(c4c3=O)CCCC5)cc2)CC1	?	i	20µM*	0.8%	-28.2%
COc1ccccc1-c1cc2c(ccn2C)c(C(=O)NCC2CCN(C)C(=O)C2)n1 (stereo not given)	79.4µM*	i	-15.1%[172 µM]	i	3.0%[70.6 µM]
CC(C)C[C@H](CO)NC(=O)C[C@@H]1c2nc(NC(=O)CC(C)(C)C)sc2C[C@@H]2[C@](C)(CO)[C@H](O)CC[C@]21C	-0.7%	i	1.5%	0.8%	-0.2%
COc1ccc(CNC(=O)C2CCCCN2Cc2ccc(-c3cccs3)cc2)cc1 (stereo not given)	?	nt	?	-7.8%	nt
O=C(C1CCCN(C2CCN(c3nnnn3-c3ccccc3)CC2)C1)N1CCCC1 (stereo not given)	1.3%	i	i	-0.6%	6.6%
CCCCN(C)C(=O)CCC1CCN(c2cc(NC3CC3)ncn2)CC1	?	i	31.6µM*	i	17.8µM*
Cc1nc(CN2CC3(CCN(C)C3)c3cc(C(=O)NCc4cccs4)ccc32)cs1 (stereo not given)	79.4µM*	i	?	i	-4.5%[70.6 µM]
O=C([C@@H]1C[C@H](Oc2ccccc2)CN1C(=O)CC1CCCC1)N1CCCC1	31.6µM*	i	i	?	0.2%
COc1ccc(C(=O)Nc2ccc3c(N4CCOCC4)ncnc3c2)c(C)c1	22.4µM*	?	?	4.0%	-0.2%
Cc1cccc(C)c1-c1cc(C(=O)NCc2ccc(C(F)(F)F)cc2)c2cnn(C)c2n1	14.1µM*	nt	22.4µM*	i	nt
O=C(CCC(=O)n1ncc2c(Cl)cccc21)N1CCC(Cc2nc(C3CCOCC3)no2)CC1	-15.1%	i	?	i	12.6µM*
COCCCNC(=O)c1ccccc1-c1ccc(OC)nn1	-1.0%[138 µM]	nt	0.2%[172 µM]	nt	nt
CC(=O)N1CCCN(C(=O)[C@@H]2Cc3cn(C)c4cccc(c34)[C@H](CC(C)C)N2)CC1	0.8%[138 µM]	i	-2.0%[172 µM]	-10.0%[88.5 µM]	0.8%[70.6 µM]
CC1(C(=O)NCc2cnccn2)CCCc2cnc(NCc3ccccc3)nc21 (stereo not given)	89.1µM*	i	-4.0%[172 µM]	3.0%[88.5 µM]	3.5%[70.6 µM]
COc1cc(Cl)c(C)cc1NC(=O)Cn1cccc1-c1nc(-c2ccc3c(c2)OCO3)no1	-16.4%	i	-19.5%	i	1.5%
CCC1=C(C(=O)OC)C(c2ccccc2OC)N2C(CC(=O)NC(C)(C)C)=CSC2=N1 (stereo not given)	-10.0%	i	-29.0%	?	-17.5%
CS(=O)(=O)c1ccc(CC(=O)N[C@H](c2ccccn2)C2CC(O)C2)cc1 (stereo not given in full)	1.6%	i	-3.0%	?	-18.5%
COc1ccc(C(=O)N2CCCN(CCn3nc4n(c3=O)CCCC4)CC2)cc1	-10.5%	nt	-15.7%	nt	nt
COc1cc(OC)cc(C(=O)N2CCC(c3n[nH]c(=O)n3-c3ccc(C)cc3)CC2)c1	25.1µM*	i	1.5%	i	13.0%
COc1cccc(-c2cc3c(ccn3CC3CCN(C)CC3)c(N3CCOCC3)n2)c1	25.1µM*	i	63.1µM*	-25.7%[88.5 µM]	-0.4%[70.6 µM]
CNC(=O)c1cc(-c2cccc(NC(C)=O)c2)cc2c1OCCN2Cc1cccnc1	44.7µM*	i	-10.4%[172 µM]	-3.1%[88.5 µM]	-3.4%[70.6 µM]
SMILES	NIH3T3 tox	Luciferase inh	HEK293 tox	GPT2 inh	NPR1 antag
COc1cccc(-c2cccc(C(=O)N3CCN(C(=O)Nc4ccc(Cl)cc4)CC3)c2)c1	?	nt	89.1µM*	-0.6%	nt
N#Cc1ccc(C(=O)N2CCCN(Cc3ccncc3)C(c3ccccc3)CC(=O)NCC2)cc1 (stereo not given)	-10.5%	i	-11.6%	3.1%	-4.7%
Cc1ccc(C(=O)N[C@H]2CO[C@H]3[C@@H]2OC[C@@H]3Nc2nccc(C(C)(C)C)n2)cc1	?	?	63.1µM*	-4.1%[88.5 µM]	?
O=C(Cc1ccccn1)N1CCCC(C(=O)N2CCCC2c2nc3ccncc3[nH]2)C1 (stereo not given)	2.6%	nt	i	i	nt
Cc1ccc(-c2cccc(CN3CCCC3C(=O)N3CCC(C#N)CC3)c2)cc1Cl (stereo not given)	31.6µM*	nt	39.8µM*	nt	nt
O=C(Cc1c[nH]c2ncc(-c3ccccc3)cc12)Nc1ccc(Cl)cc1	?	i	?	-0.6%[88.5 µM]	?
Cc1ccsc1C(=O)Nc1ccc2ncnc(N3CCCCC3)c2c1	35.5µM*	i	31.6µM*	-1.3%	?
CN(Cc1ccc(F)cc1)c1ccc2ncc(Nc3ccc4c(c3)OCO4)n2n1	28.2µM*	i	63.1µM*	-14.7%[88.5 µM]	?
Cn1ncc2c(C(=O)NCC3CCCCC3)cc(-c3ccccc3C(F)(F)F)nc21	?	nt	-27.2%	nt	nt
Cc1noc(-c2ccc(OC(F)(F)F)cc2)c1C(=O)NCCC(c1ccccc1)c1ccccc1	?	i	35.5µM*	?	-11.6%
Cc1cccc(C)c1-c1nnc2ccc(C(=O)NCc3ccc(Cl)cc3)cn12	?	nt	?	-4.6%	nt
Cc1csc(NC(=O)c2nc3c(o2)CCN(Cc2ccc(C#N)cc2)CC3)n1	?	22.4µM*	?	3.6%[88.5 µM]	?
Cc1ccc(NC(=O)c2cc3c(N4CCSCC4)nc(C)cn3n2)cc1	?	i	?	i	-3.2%
Fc1ccc(-c2cnc([C@@H]3COCCN3Cc3cnc4ccccc4c3)[nH]2)c(F)c1	?	i	89.1µM*	-4.8%[88.5 µM]	-13.7%[70.6 µM]
COc1cccc(CNC(=O)c2nc3sccn3c2-c2cccc(C(F)(F)F)c2)c1	?	nt	?	i	nt
COc1cccc(-c2cccc(C(=O)N3CCCC3C(=O)N3CCN(Cc4ccccc4)CC3)c2)c1 (stereo not given)	?	nt	?	i	nt
COc1ccc(C(=O)N2CCC(Oc3ccc(-c4noc(C5CC5)n4)cc3)C2)cn1 (stereo not given)	?	nt	35.5µM*	-15.6%	nt

Bioassay records as filed in PubChem BioAssay.
